Measured values published in ChEMBL document CHEMBL3988442, “University of Dundee, Small-Polar-MMV Screening Library” (2021).

Columns and labels:
[1] = target: T1, Aspartate--tRNA(Asp/Asn) ligase (Mycobacterium tuberculosis (strain ATCC 25618 / H37Rv)) (UniProt P9WFW3); experiment: Assay for Asp RNA synthetase-1 from Mycobacterium tuberculosis; format: functional; parameters: scale not given: direction of the effect not stated beside the values; conditions: 30 µM; also: in the data most compounds retested in dose-response had high values
T1 sequence (whole entry): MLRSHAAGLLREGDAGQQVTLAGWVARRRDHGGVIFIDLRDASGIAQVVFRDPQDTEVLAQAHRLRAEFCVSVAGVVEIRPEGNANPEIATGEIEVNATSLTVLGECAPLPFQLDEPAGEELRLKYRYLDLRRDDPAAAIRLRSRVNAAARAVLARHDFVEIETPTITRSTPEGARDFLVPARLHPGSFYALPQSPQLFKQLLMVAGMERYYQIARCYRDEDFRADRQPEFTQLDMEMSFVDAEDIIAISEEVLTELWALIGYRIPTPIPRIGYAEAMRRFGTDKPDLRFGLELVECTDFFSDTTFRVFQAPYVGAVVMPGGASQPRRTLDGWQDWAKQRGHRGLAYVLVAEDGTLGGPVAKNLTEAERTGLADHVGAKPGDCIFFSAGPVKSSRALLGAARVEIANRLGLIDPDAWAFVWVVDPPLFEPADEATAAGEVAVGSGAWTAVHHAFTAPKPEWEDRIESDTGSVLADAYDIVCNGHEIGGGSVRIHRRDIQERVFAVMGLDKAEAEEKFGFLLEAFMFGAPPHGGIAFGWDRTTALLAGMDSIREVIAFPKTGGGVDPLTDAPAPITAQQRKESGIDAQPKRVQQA

[2] = target: Shiga toxin 2 (Escherichia coli O157:H7) (UniProt P09385+P09386); experiment: E. coli 0.157:H7 Shiga Toxin SOP - stx2 screening assay; format: functional; parameters: scale not given: direction of the effect not stated beside the values; conditions: 30 µM

Compound | Percent Effect [1] | Percent Effect [2]
COc1ccc(CNC(=O)N(Cc2ccc(F)cc2F)C2CC2)cn1 | -9.17% | -13%
CC1CCN(S(=O)(=O)NCc2ccccc2Cn2cncn2)CC1 | -6.51% | 4.16%
COCCN1CCC2(CCCN(C(=O)c3cnoc3C)C2)C1=O (stereo not drawn) | 0.137% | -23%
COC(=O)CCc1c(C)nc2cc(O)nn2c1C | -3.67% | -37.6%
COCC1CC2(CCN(C(=O)c3occc3C)CC2)CO1 (stereo not drawn) | 2.64% | -0.429%
Cc1cccc(CN2C(=O)CCC23CCN(c2ncc(F)cn2)CC3)n1 | -0.66% | -5.21%
CNC(=O)[C@@H]1C[C@H]2CN(Cc3ccco3)C[C@H]2N1C | 1.3% | -1.93%
COc1cccc2c1OCC(NC(=O)NCc1cccs1)C2 (stereo not drawn) | 1.53% | 3.63%
CN(C)Cc1nc(C(C)(C)NC(=O)C2CC(=O)N(CC3CC3)C2)no1 (stereo not drawn) | -5.01% | 25.1%
Cn1cc(NC(=O)N2CCC(CN3CCCC3)CC2)ccc1=O | -3.79% | -22.6%
c1ccc(-c2cnc(CN3CCCC3Cn3cncn3)o2)cc1 (stereo not drawn) | -6.65% | 8.27%
Cc1ccc(CN2CCC3(CC(C(=O)NCC4CC4)=NO3)C2)cc1C (stereo not drawn) | 7.45% | -15.5%
COCC(=O)N1CCC2(CC1)CCN(Cc1ccccn1)C2=O | 3.22% | 7.27%
Cc1nc(CN2CCCCC2Cn2cncn2)nc2ccccc12 (stereo not drawn) | 1.73% | -15.2%
O=C(NCCCn1ccnc1)N1CCCC1c1cccs1 (stereo not drawn) | -2.61% | -5.52%
Cc1cnn(C(C)C2CC2)c1NC(=O)c1ccncc1 (stereo not drawn) | 4.07% | 1.34%
COc1ccc(Cl)cc1NCC(=O)NCCc1ccccn1 | -0.954% | 25.8%
COc1ccccc1Oc1ncccc1CNC(=O)[C@@H](C)NC(C)=O | 0.362% | -19.5%
Cc1cn2c(n1)CCC(NC(=O)c1cc(C(C)C)no1)C2 (stereo not drawn) | -4.01% | -5.41%
CCN(C(c1cccnc1)c1ccc2c(c1)CCO2)S(C)(=O)=O (stereo not drawn) | -3.44% | -49.4%
CN1CCCC1c1cccc(Cc2ccccc2F)n1 (stereo not drawn) | -0.581% | 1.7%
Cc1cnn(CC2CCCCN2C(=O)CN(C)C2CC2)c1 (stereo not drawn) | 2.98% | -50.8%
CCc1nc(CC(=O)Nc2cnn(CC3CCCO3)c2)cs1 (stereo not drawn) | 1.86% | -10.7%
COc1ccc(CS(=O)(=O)CC(=O)NCc2ccccc2F)cc1F | 5.03% | -1.34%
CCc1nnsc1C(=O)NCCn1nc2ccccn2c1=O | -6.91% | -19.6%

Compound | Percent Effect [1] | Percent Effect [2]
O=C(NCC1CC1)N1CCN(Cc2ccc3c(c2)OCCO3)CC1 | 0.365% | 16.2%
CCNC(=O)N1CCN(Cc2nc3ccccc3[nH]2)[C@@H]2CS(=O)(=O)C[C@@H]21 | 2.89% | -6.12%
CN(Cc1ccncc1)CC(c1cccs1)N1CCOCC1 (stereo not drawn) | -5.01% | -26%
CCNC(=O)CN1CCCN(C(=O)C2CCCc3[nH]ncc32)CC1 (stereo not drawn) | -3.09% | -2%
CCCN1CCN(C(=O)C(C)n2cc(Br)cn2)CC1 (stereo not drawn) | 5.74% | -31.6%
NC(=O)C1CCN(C(=O)c2cccc(CN3CCOCC3)c2)CC1 | -1.59% | 3.51%
CCn1cc(N2Cc3nc(N)ncc3C2=O)cn1 | -7.32% | -36.6%
CCOC1CCCN(C(=O)c2cnc3c(cnn3C3CCCC3)c2)C1 (stereo not drawn) | 2.51% | 15.6%
O=C1NCCN1C1CCN(Cc2ccccn2)CC1 | -1.42% | -6.38%
Cc1scc(C(=O)N2CCC3(CCCN(C)C3=O)C2)c1-c1ccccc1 (stereo not drawn) | 2.02% | 8.94%
Cn1ccc(-c2cc(C(=O)N3CCOCC3)c3ccccn23)n1 | 3.13% | -17.8%
Cc1nc[nH]c1CN1CCN(C(=O)CCC(F)(F)F)[C@H]2CS(=O)(=O)C[C@H]21 | -2.31% | 17.8%
CCn1cnnc1C1CCN(C(=O)C(OC)c2ccccc2)CC1 (stereo not drawn) | -2.71% | 9.67%
O=C(N1CCCO1)[C@@]12CCO[C@@H]1CCN(C1CCCCC1)C2 | -5.76% | -31.5%
Cc1nc(CCN(C)C(=O)C2COc3ccccc3C2)no1 (stereo not drawn) | 0.743% | -10.1%
COc1cc(NC(=O)c2cc(C)sc2C)c(C(=O)N(C)C)cc1OC | 7.46% | -44.2%
CN(C)C(=O)NCc1cc2n(n1)CCN(C[C@H]1[C@@H]3CNC[C@@H]31)C2 | -4.99% | -21.2%
Cc1cnn(CC(C)NCc2ccc(-n3cccn3)cc2)c1 (stereo not drawn) | -3.68% | -40%
Cc1nc(C)n(CC2CN(c3ncccn3)Cc3nccn3C2)n1 (stereo not drawn) | -0.127% | 11.6%
O=C(c1cccnc1)N1CCc2ncnc(C3CCOC3)c2CC1 (stereo not drawn) | -5.37% | -9.92%
CS(=O)(=O)CCSc1cccc(C#N)c1 | 0.641% | 4.17%
COc1ccc(C(CO)NC(=O)Nc2cccc(C#N)c2)cc1 (stereo not drawn) | 3.45% | -32.6%
CC(NC(=O)Cn1cccn1)c1ccc2c(c1)OCCCO2 (stereo not drawn) | -2.88% | -69%
c1ccc(C2CCCN2Cc2nnnn2C2CC2)cc1 (stereo not drawn) | -2.81% | -5.38%
COc1ccc(CN2C[C@@H]3CCCO[C@@H]3[C@H](NS(C)(=O)=O)C2)cc1 | 5.42% | -24%

Compound | Percent Effect [1] | Percent Effect [2]
CC(=O)N1CCOCC2(CCN(Cc3ccc(C)s3)CC2)C1 | 0.408% | -23.3%
c1ncn(CC2CCCCN2Cc2csc(C3CCCC3)n2)n1 (stereo not drawn) | -7.74% | -35.6%
Cc1csc(N2CCN(Cc3cnc(C)s3)CC2C)n1 (stereo not drawn) | 3.68% | 13.7%
CC(=O)N1CC[C@H]2OCC[C@@H](C(=O)N3CCCCO3)[C@@H]2C1 | 0.958% | -16.9%
O=C(c1cnccn1)N1CCN2C[C@H](OCc3ccccn3)C[C@H]2C1 | 4.4% | -7.9%
O=C(c1cc2cc(F)ccc2[nH]1)N1CCC(Nc2cccnn2)CC1 | -0.116% | -83.2%
CCc1nc(NCC(=O)N2CCOCC2)c2c(n1)c(C)nn2CC | -2.73% | -15.5%
Cc1cccc(C2(C(=O)NCCCn3cccn3)CC2)c1 | -9.29% | -5.42%
COCCn1ccc(NC(=O)Nc2cccnc2)n1 | -2.04% | -43.4%
Cc1cc2c(=O)n3c(nc2s1)CCN(C(=O)c1ccncc1)CC3 | 0.789% | 3.16%
COc1ccc(CN2CCc3ncnc(OC(C)C)c3CC2)cc1 | 8.01% | -9.16%
Cc1cc(CN(C)C(=O)c2cccc(N3CCCC3=O)c2)no1 | 4.48% | -12.4%
Cc1ccccc1CN1CCC(NCC2CNc3ccnn3C2)CC1 (stereo not drawn) | 0.127% | -38.1%
CC(=O)N(Cc1noc(C2CC2)n1)C1CCN(Cc2nccn2C)C1 (stereo not drawn) | -4.37% | 12.9%
CCn1nnc2c1C(COC)CN(Cc1cccs1)C2 (stereo not drawn) | -3.5% | 5.25%
Cn1cc(-c2ncnc3c2CCN(C(=O)N2CCOCC2)CC3)cn1 | -8.2% | -1.95%
COc1cn(-c2ccccc2)nc1C(=O)NCCCN1CCCC(C)C1 (stereo not drawn) | -1.18% | 7%
CS(=O)(=O)N1CCN(CC(O)COc2ccc(F)cc2)CC1 (stereo not drawn) | 1.99% | 26.7%
CN(C)CCNC(=O)c1cc(-c2cnc(N3CCCC3)nc2)cn1C | -0.309% | -17.7%
CC(C)Oc1ncccc1CNC(=O)C1CCCN(C(=O)C2CC2)C1 (stereo not drawn) | -4.79% | 33.3%
Cc1cc(C)n(CC2CN(CC(=O)NC3CCCC3)CCO2)n1 (stereo not drawn) | 0.91% | 13.3%
O=C(Nc1ccnc(OC2CCOC2)c1)c1cc(F)ccc1F (stereo not drawn) | -4.18% | -63.1%
COCCN1C(=O)C[C@H]2[C@H]1CCN2Cc1cccc(C#N)c1 | -5.22% | -7.15%
O=C(CCc1ccccn1)N1CCc2cc(Cl)cc(Cl)c2C1 | 15.8% | -69.6%
